# In the library only some 19% were active in any assay of this set; here they are far more common.
# Cycloheximide cs: counter-screen hit for Shiga toxin inhibitors, cycloheximide | hit rate 12% among 300,000 | max response, % | cell reporter, cycloheximide protein synthesis inhibition counterscreen; in the data active = max response mostly above about 13%, no sharp cut-off; inactive = mostly below about 14%; also: read at 38.3 µM for the half of the compounds with a filed dose; 0% is about no effect
# Pf growth 48h: P. falciparum growth inhibition at 48 hours (one generation). P. falciparum luciferase growth in erythrocytes, 48 h. Potency, µM (doses to about 28.7 µM), inactives show at the top dose activity change, negative = inhibition, usual class: inhibitors. hit rate 5.9% among 310,000; also: potency is read from the fitted curve at half-maximal effect; % is scaled to controls: 0 for no effect and ±100 for the full control effect
#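 Cell-based growth assay: transgenic P. falciparum expressing firefly luciferase, cultured in red cells within RPMI 1640 containing 0.5% w/v Albumax, 24 mM bicarbonate and gentamycin. A drop in luciferase activity indicates inhibition.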
# Pf growth 96h: inhibits malaria parasite growth, 96 h; P. falciparum luciferase reporter growth, 96 h; Potency, µM (titrated, usually from 28.7 µM), inactives show at the top dose activity change, negative = inhibition, most hits filed as inhibitors; hit rate 6.9% among 320,000; AID 504834; also: potency is read from the fitted curve at half-maximal effect; % is scaled to controls: 0 for no effect and ±100 for the full control effect
#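 Two-generation exposure (96 h) targets delayed-death phenotype. Reporter parasites carrying integrated firefly luciferase, in red cells at 2% hematocrit and 0.05% parasitemia final, kept at 37 C, 5% CO2; luminescence loss indicates inhibition.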
# Lassa entry inh: blocks Lassa virus binding to or entry into cells; Lassa virus pseudotype entry inhibition, cell reporter; hit rate 1.2% among 300,000; Potency, µM (doses to about 37.9 µM), for inactives: top-dose activity change, negative = inhibition, actives largely listed as inhibitors; AID 540256; calls by dose curve; tested in HEK293 cells; also: potency is read from the fitted curve at half-maximal effect; % is scaled to controls: 0 for no effect and ±100 for the full control effect; nearly all actives have a fitted effect of over 50% in size
# Marburg entry inh: Marburg virus entry inhibition; hit rate 1.8% among 300,000; Potency, µM (titrated, usually from 37.8 µM), for the others: at the top dose activity change, negative = inhibition, usual class: inhibitors; Marburg virus pseudotyped entry inhibition, cell reporter; calls by dose curve; tested in HEK293 cells; also: potency is read from the fitted curve at half-maximal effect; % is scaled to controls: 0 for no effect and ±100 for the full control effect
# Shiga toxin inh: blocks Shiga toxin action in Vero cells; inhibition, % at 38.7 µM; Vero cells, Shiga toxin protein synthesis inhibition reporter; hit rate 9.2% among 290,000; AID 2315; in the data active = inhibition mostly above about 28%, no sharp cut-off; inactive = mostly below about 43%; also: 0% is about no effect
# Active calls of the source: *; ? = inconclusive; · = no result shown; [ ] = dose if it differs, or a comment. Unless noted, calls follow the shape of the dose curve; as a rule, active = well fitted inhibition curve with a large enough effect; inconclusive = small, poorly fitted or top-dose-only effect, or another doubt; inactive = no such curve, though single readings can be large or run the other way.
SMILES,Cycloheximide cs,Pf growth 48h,Pf growth 96h,Lassa entry inh,Marburg entry inh,Shiga toxin inh
CCOC(=O)C(Cc1cc(C(C)=O)ccc1OCC)C(=O)OCC,-2,-19%,65%,-1%,-2%[46.1 µM],-6
O=C(COc1ccc([N+](=O)[O-])cc1)N1CCN(c2nnc(-c3ccccc3)c3ccccc23)CC1,-3,8%,13%,·,·,4
COc1cccc(C2=NC(C)(C)NC(c3ccccc3O)C2)c1 (centres undefined),34*,9.3µM*,0%,1%,26%,56*
O=C(c1cc2n(n1)C(C(F)(F)F)CC(c1ccco1)N2)N1CCc2ccccc2C1 (centres undefined),-1,?,·,?,?,-11
O=C(CN1CCCCCC1)N/N=C/c1ccc2ccccc2c1,43*,6%,?,·,·,74*
Cc1ccc(CNc2nc(Cl)c(C#N)s2)cc1,28*,91%,208%,18%[46.1 µM],16%[46.1 µM],62*
CC(=C/c1ccco1)/C=N/NC(=O)CSc1nnc(SCc2ccc(C)cc2)s1,45*,90%,91%,?,?,33*
Cc1cc(C)cc(NC(=O)C2CCN(S(=O)(=O)c3ccc4c(c3)NC(=O)C(C)S4)CC2)c1 (centres undefined),-2,?,?,·,·,-2
Cc1cc(C(=O)COC(=O)C2=NNC(=O)CC2)c(C)n1CCc1ccccc1,3,40%,?,·,·,-2
COc1ccc(/C=C(\C#N)C(=O)Nc2cccnc2)cc1,-2,12%,-23%,0%,?,14
O=C(CSc1nc2ccccc2s1)NCC1CCCO1 (centres undefined),18,48%,-25%,·,·,31
COc1ccc(N=C2S/C(=C\c3ccc(OC(C)C(=O)O)c(OC)c3)C(=O)N2CCc2c[nH]c3ccccc23)cc1 (centres undefined),-3,?,1.7µM*,?,?,-13
Nc1ccc2nc(C3CCCCC3)[nH]c2c1,13*,44%,23%,-6%,3%[46.1 µM],95
Cc1nc(-c2ccccc2)sc1CCNC(=O)C(=O)Nc1ccc2c(c1)OCO2,·,·,·,0%[46.1 µM],·,·
COc1ccc(CNC(=O)CSCc2ccccc2Cl)cc1,62*,26%,-9%,?,?,66*
COC/C=C/C1=CC2=CC(=O)C(C)(OC(=O)c3cnc4ccccc4n3)C(=O)C2=CN1CCN1CCOCC1 (centres undefined),-2,?,9.3µM*,·,·,-3
CC(=O)c1ccc(NC(=O)c2ccc(NC(=O)CCS(=O)(=O)c3cccs3)cc2)cc1,18*,73%,216%,?,?,192*
COc1ccc(CCNC(=O)Cc2c(C)c3c(cc(C)c4c(C)c(C)oc43)oc2=O)cc1,·,·,·,7%[46.1 µM],1%[46.1 µM],·
CCOC(=O)N1CCN(S(=O)(=O)N2CCCC(C(=O)NCc3cccc(OC)c3)C2)CC1 (centres undefined),-1,-18%,6.6µM*,-18%[46.1 µM],-10%[46.1 µM],-2
CC(C)Nc1nc(-c2ccccc2)nnc1-c1ccccc1,-1,?,?,·,·,-12
CN1CCN(C(=O)CCN2C(=O)c3ccccc3C2=O)CC1,1,56%,4%,·,·,1
Cc1cc(C)c2[nH]c(=O)c(C(c3nnnn3C(C)(C)C)N3CCN(C(=O)c4ccco4)CC3)cc2c1 (centres undefined),-1,?,·,0%,?,-3
O=C(CSc1cn(CCNC(=O)c2ccccc2F)c2ccccc12)Nc1ccc2c(c1)OCCO2,·,·,·,-26%[46.1 µM],-4%[46.1 µM],·
O=C1C(Cc2ccc(Br)cc2)SC(=Nc2ccccc2)N1c1ccccc1 (centres undefined),-1,13µM*,?,?,?,23
Cc1cc(=O)oc2cc(OCC(=O)c3ccccc3)ccc12,17*,133%,6.6µM*,?,?,20
SMILES,Cycloheximide cs,Pf growth 48h,Pf growth 96h,Lassa entry inh,Marburg entry inh,Shiga toxin inh
Cc1ccc(NCc2ccccc2O)cc1C,33*,56%,34%,11%[46.1 µM],-11%[46.1 µM],102*
CCN(CC)S(=O)(=O)c1ccc(C)c(NC(=O)CN2CCN(C)CC2)c1,1,9%,-16%,·,·,13
CCc1ccc(CN(C)C(=O)c2cc(=O)c3ccccc3o2)cc1,7,-22%,4%,?,?,3
Cc1ccc(-c2nnc(N3CCN(C(=O)c4cccs4)CC3)c3ccccc23)cc1,2,8.3µM*,4.7µM*,·,·,-6
O=c1c2c3c(sc2nc(NCCO)n1Cc1ccco1)CCCCC3,14*,11%,-26%,19%[46.1 µM],?,19
CN(c1ccccc1)c1ccc(/C=N/NC(=O)CC#N)cc1,28*,-20%,-18%,15µM*,13µM*,58*
Cn1c(NNC(=O)C(c2ccccc2)c2ccccc2)cc(=O)n(C)c1=O,-2,3%,5%,·,1%[46.1 µM],-13
COC(=O)C(C)n1cnc2c(nnn2-c2ccc(OC)cc2)c1=O (centres undefined),-1,14%,4.1µM*,29%,13%,-25
COc1ccc(-c2nc(C#N)c(NC(C)C)o2)cc1,41*,0%,16%,5%,1%,74*
O=C(Nc1ccc(OC(F)(F)F)cc1)c1[nH]ncc1[N+](=O)[O-],43*,68%,?,·,·,78*
COCC1CCN(Cc2cn(Cc3ccccc3)nc2-c2cc3ccccc3o2)CC1,-3,?,31%,?,?,14
N/C(=N\OC(=O)C(c1ccccc1)c1ccccc1)c1cccnc1,22,?,10µM*,-1%,-7%,-6
O=C(CCN1C(=O)c2ccccc2C1=O)Nc1nc2ccccc2s1,19*,3%,137%,1%,9%,-38
O=C(CNC(=S)NC(=O)C1CCCCC1)c1ccccc1,75*,188%,49%,12%,?,114*
COc1ccc(-c2ccc(SCC(=O)Nc3cccc(C(C)=O)c3)nn2)cc1OC,40*,?,?,?,?,97*
Cc1nc(-c2cccc(NC(=O)COc3ccc(Cl)cc3)c2)cs1,10,12%,1%,?,13µM*,16
COc1ccccc1C1=NN(C(=O)c2ccccc2)C(c2ccc(Br)cc2)C1 (centres undefined),17*,3.7µM*,4%,·,·,9
COc1ccc(C2OC[C@H]3O[C@H](O)[C@H](NC(C)=O)[C@@H](O)[C@@H]3O2)cc1 (some centres undefined),-1,23%,25%,?,-20%[46.1 µM],-3
O=C(O)/C=C/C(=O)N1N=C(c2ccco2)CC1c1ccco1 (centres undefined),1,6%,0%,?,?,0
CCc1ccc(CN(C(=O)c2cc3ccccc3oc2=O)C2CCS(=O)(=O)C2)cc1 (centres undefined),27*,-3%,13%,2%[46.1 µM],?,72*
CCC(=O)Nc1ccccc1Sc1ncnc2scc(-c3ccccc3)c12,-4,13µM*,4.7µM*,?,?,-15
Cc1cc(N/N=C/c2ccc([N+](=O)[O-])o2)nc2ccccc12,15*,4.7µM*,5.9µM*,1%,?,48*
Cc1ccc(C)c(CN2CCC(CNC(=O)Nc3ccc(C)c(C)c3)CC2)c1,2,4.1µM*,14%,4%[46.1 µM],?,-11
COc1ccc(CN2CCN(C(=O)CCC(=O)Nc3nnc(CC(C)C)s3)CC2)cc1F,-7,?,-1%,·,·,-4
O=C(NCc1ccco1)c1cccs1,7,?,·,0%,0%,-23
